Results as given in PubChem BioAssay (EPA / NIEHS).
The source holds several records for some structures; these can differ, active in one and inactive in another. Calls of active or inactive are those of the source. The calls were made as follows: active = hit-call score of the fitted dose curve at least 0.9, where 1 is the maximum; inactive = score below 0.9.

These compounds were tested on urokinase plasminogen activator (uPA), PLAU (gene 5328) (assay: BSK_BE3C_uPA: BioMAP Diversity Plus: BE3C Assay for urokinase plasminogen activator (uPA) Biomarker Activity (AID 2283038)). Conditions: primary human bronchial epithelial cells; actives raise or lower the signal.
Protocol: BSK_BE3C is a cell-based, multiplexed-readout assay that uses bronchial epithelial cell, a human lung primary cell, with measurements taken at 24 hours after chemical dosing in a 96-well plate.BSK_BE3CA is an assay component measured in the BSK_BE3C assay. It measures uPA antibody related to regulation of gene expression using ELISA technology.Data from the assay component BSK_BE3CA was analyzed into 1 assay endpoint. This assay endpoint, BSK_BE3CA, was analyzed with bidirectional fitting relative to DMSO as the negative control and baseline of activity. Using a type of binding reporter, gain or loss-of-signal activity can be used to understand changes in the signaling as they relate to the gene PLAU. Furthermore, this assay endpoint can be referred to as a primary readout, because this assay has produced multiple assay endpoints where this one serves a signaling function. To generalize the intended target to other relatable targets, this assay endpoint is annotated to the protease intended target family, where the subfamily is serine protease.
The levels of cell surface (or secreted, indicated by the prefix "s") biomarker endpoints were measured by ELISA. Overt cytotoxicity to cells in confluent adherent cultures (all systems other than the BT system) was assessed by measuring total protein levels using sulforhodamine B (SRB) staining in parallel cultures at the time of biomarker measurements, indicated as SRB endpoints. For proliferation assays for adherent cell types, individual cell types are cultured at sub-confluence and relative cell numbers quantified by SRB staining at time points optimized for each system (48 h: 3C and CASM3C systems; 72 h: BT and HDF3CGF systems; 96 h: SAg system). SRB was performed by staining cells with 0.1% SRB after fixation with 10% TCA and reading wells at 560 nm.Viability and proliferation of PBMC (T cells) was quantified by Alamar Blue reduction for the SAg and BT systems. For PBMC viability (referred to as PBMC Cytotoxicity within the assay endpoint names), cells were plated (75,000/well in a 96-well plate) and then chemical samples added for 1 h before addition of activators, SEB and TSST-1 (20 ng/mL final concentration each). Cells were incubated for 90 h. Then, Alamar Blue (20 uL/well) (Invitrogen, Cat DAL1100) was added for 6 h, and the plates were read with a fluorescence microplate reader at 546/580 nm (excitation/emission). For PBMC proliferation, cells were plated and activated as above but incubated for only 16 h prior to addition of Alamar Blue. Plates were read after 6 h.

| SMILES | outcome | AC50 |
| --- | --- | --- |
| CSCCC=O | inactive |  |
| C=C(C)[C@H]1CC=C(C)C(=O)C1 | inactive |  |
| Cc1cc(CCC(=O)OCCOCCOCCOC(=O)CCc2cc(C)c(O)c(C(C)(C)C)c2)cc(C(C)(C)C)c1O | inactive |  |
| COc1ccc(CCN2CCC(Nc3nc4ccccc4n3Cc3ccc(F)cc3)CC2)cc1 | inactive |  |
| C=C(C)C(=O)OCC(CC)(COC(=O)C(=C)C)COC(=O)C(=C)C | inactive |  |
| O=C1OC2(c3ccccc31)c1ccc(O)c(Br)c1Oc1c2ccc(O)c1Br | inactive |  |
| O=C1OC[C@H](Cc2cccc(O)c2)[C@H]1Cc1cccc(O)c1 | inactive |  |
| COc1cc(Cl)c(OC)cc1N | inactive |  |
| Clc1cc(Cl)c(-c2c(Cl)c(Cl)cc(Cl)c2Cl)cc1Cl | inactive |  |
| O=C1c2ccccc2C(=O)c2c(O)ccc(O)c21 | inactive |  |
| CC(C)(C)CC(C)(C)c1ccc(OCCOCC[N+](C)(C)Cc2ccccc2)cc1 |  | 5 µM (active) |
| CC(CN=Cc1ccccc1O)N=Cc1ccccc1O (stereo not given) | inactive |  |
| CC(C)(N=C=O)c1cccc(C(C)(C)N=C=O)c1 | inactive |  |
| CN(c1nccc(=O)[nH]1)C1CCN(c2nc3ccccc3n2Cc2ccc(F)cc2)CC1 | inactive |  |
| CC(=O)C1(C)CC2=C(CCCC2(C)C)CC1C (stereo not given) |  | 20 µM (active) |
| CC1(C)CCC[C@]2(C)[C@H]3CCO[C@]3(C)CC[C@@H]12 | inactive | 26.2 µM (active) |
| CCCCCCCCCCCCCCCC(=O)OC/C=C(C)/C=C/C=C(C)/C=C/C1=C(C)CCCC1(C)C | inactive |  |
| CC1(C)C2=CCCC(C)(C)[C@]23CC[C@H]1C3 | inactive |  |
| CC(=O)Nc1ccc(C(=O)CCl)cc1 | inactive |  |
| C=C(C)C(=O)OCCOCCOCCOCCOC(=O)C(=C)C | inactive |  |

| SMILES | outcome | AC50 |
| --- | --- | --- |
| CC(C=O)Cc1ccc(C(C)(C)C)cc1 (stereo not given) | inactive |  |
| CC(=O)c1c(C)c([N+](=O)[O-])c(C(C)(C)C)c([N+](=O)[O-])c1C | inactive |  |
| O=CN1CCOCC1 | inactive |  |
| CCCCOC(=O)CCCCCCCC(=O)OCCCC | inactive |  |
| C=C(C)C(=O)OCCOCCOCCOC(=O)C(=C)C | inactive |  |
| c1ccc(Oc2ccccc2)cc1 | inactive |  |
| c1ccc(CCc2ccccc2)cc1 |  | 28.9 µM (active) |
| Oc1c(Cl)cc(Cl)c(Cl)c1Cc1c(O)c(Cl)cc(Cl)c1Cl | inactive |  |
| C1=CC2C3C=CC(C3)C2C1 (stereo not given) | inactive |  |
| CCCCN(CCCC)C(=O)N(CCCC)CCCC |  | 9.69 µM (active) |
| COc1ccc(OC)c(N=Nc2c(O)ccc3ccccc23)c1 | inactive |  |
| CS(=O)(=O)c1ccc(C2=C(c3ccccc3)C(=O)OC2)cc1 | inactive |  |
| O=C(Nc1ccc2c(O)c(N=Nc3ccc(N=Nc4ccc(S(=O)(=O)O)cc4)cc3)c(S(=O)(=O)O)cc2c1)c1ccccc1 | inactive |  |
| C=CC(C)(O)CCC=C(C)C (stereo not given) | inactive |  |
| C[C@@H]1CCN(C(=O)[C@H](CCCN=C(N)N)NS(=O)(=O)c2cccc3c2NC[C@H](C)C3)[C@@H](C(=O)O)C1 | inactive |  |
| CCCCCC(C=O)=Cc1ccccc1 | inactive |  |
| CCOC(=O)C(C#N)=C(c1ccccc1)c1ccccc1 | inactive |  |
| IC(I)I | inactive |  |
| c1ccc2cc(Nc3ccc(Nc4ccc5ccccc5c4)cc3)ccc2c1 | inactive |  |
